In PubChem BioAssay AID1240 (Sanford-Burnham Center for Chemical Genomics, 2008) one finds displacement data, which are given here for 111 molecules.

Screen size: about 50,000 compounds; about 800 (1.6%) showed an effect of 50% or more. What follows is part of a selection rich in strong results, with near analogues and random picks from the rest.

The target in this assay is Bcl-2-like protein 10 (Homo sapiens) (UniProt Q9HD36). The assay is described as follows: TR3 peptide-Bcl-B binding displacers, biochemical primary FP assay, phenotype converters (AID 1240).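 Also: 0% = Bcl-B with tracer peptide and DMSO and 100% = tracer peptide lacking Bcl-B.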 Conditions: GST-Bcl-B / FITC-TR3 peptide fluorescence polarization; stronger effect = higher value; compound at 3.75 mg/L.
Chain of Bcl-2-like protein 10 (Homo sapiens) (Q9HD36 whole entry, looked up): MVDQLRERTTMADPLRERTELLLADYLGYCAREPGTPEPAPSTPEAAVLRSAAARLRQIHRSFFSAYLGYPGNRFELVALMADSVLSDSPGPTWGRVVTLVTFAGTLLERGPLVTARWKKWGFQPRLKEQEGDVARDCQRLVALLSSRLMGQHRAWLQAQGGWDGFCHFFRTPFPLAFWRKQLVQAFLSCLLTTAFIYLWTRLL
`Cc1cccc([N+](=O)[O-])c1N=Cc1ccc(N(C)C)cc1`: the displacement turned out to be -4.5%.

On to `O=C(c1ccccc1)N1CCCC2CCCCC21` (stereo unspecified), for which the displacement worked out at 1.6%.

Consider `Cc1cccc(N2C(=O)c3cccc4c(N5CCOCC5)ccc(c34)C2=O)c1`, for which the displacement was 154%.

`CCCCOc1cc2oc(=O)c(CC)c(C)c2cc1CC`: the displacement was 0.2%.

`CCOC(=O)C1=C(C)N=c2s/c(=C/c3ccc(I)o3)c(=O)n2C1c1ccccc1OC` (stereo unspecified): the displacement is 14.5%.

As for `Cc1ccc(OCC(=O)O/N=C(\N)c2ccncc2)c(C)c1`, the displacement is 2.5%.

Consider `C=CCNC(=O)Nc1ccc2nccnc2c1`, for which the displacement was 8.7%.

With `CCCCCCCNC1CC(=O)N(c2ccc(Br)cc2)C1=O` (stereo unspecified), the displacement is 1.7%.

As for `CCOC(=O)C1=C(C)N=c2s/c(=C\c3ccc(NC(C)=O)cc3)c(=O)n2C1c1ccccc1` (stereo unspecified), the displacement came to -24.8%.

`Cc1ccsc1/C=C(\C#N)c1nc(-c2ccc3c(c2)OCO3)cs1`: the displacement was -27%.

Regarding `Cc1ccc(C2OC3(C(=O)c4ccccc4C3=O)C(c3cccc(Cl)c3)C23C(=O)c2ccccc2C3=O)cc1` (stereo unspecified), the displacement was 2%.

Regarding `COc1ccc(NS(=O)(=O)c2cc(C)ccc2C)cc1`, the displacement came out at 2%.

`O=C1ON=C(c2ccc(Cl)cc2)/C1=C/c1ccc(O)cc1`: the displacement was found to be 4.4%.

`COc1nccnc1NS(=O)(=O)c1ccc(NC(=S)NC(=O)c2ccc(F)c(F)c2)cc1`: the displacement is 6.6%.

Turning to `O=C(N/N=C/c1cc(Cl)ccc1OCc1c(F)cccc1Cl)c1cccnc1`, the displacement was -2%.

For the molecule `O=C1C2ON(c3ccc(Cl)cc3)C(c3cccs3)C2C(=O)N1c1cccc(C(F)(F)F)c1` (stereo unspecified), the displacement was -18.1%.

For the molecule `CC1=C(C(=O)Nc2ccccc2)C(c2ccccc2Br)NC(=S)N1` (stereo unspecified), the displacement is -1.9%.

Turning to `COc1ccc(-c2noc(-c3ccc(C)c([N+](=O)[O-])c3)n2)cc1`, the displacement was -0.4%.

Take `COc1cc(/C=C2\SC(=NCc3ccccc3)N(Cc3ccccc3)C2=O)cc(Br)c1O`: the displacement was -5.7%.

Regarding `Cc1cccc(-c2nc3ccccc3[nH]2)c1`, the displacement is 10.9%.

For `O=C(CSc1nc2ccccc2s1)Nc1ccccc1`, the displacement was 7.4%.

As for `O=c1oc(-c2ccco2)nc2cc(Cl)ccc12`, the displacement was 56%.

On to `Cc1ccc(C=C2C(=O)N(C)C(=O)N(C)C2=O)cc1`, for which the displacement was 79.7%.

With `CCOc1ccc(-c2csc(/C(C#N)=C/c3ccco3)n2)cc1`, the displacement was found to be -6%.

Consider `O=C(Nc1ccccc1Br)C1CC(=O)N(c2ccccc2)C1` (stereo unspecified), for which the displacement came to 77.5%.

Turning to `Cc1ccccc1OCCn1cc(/C=C2/SC(=S)N(C)C2=O)c2ccccc21`, the displacement stood at 11.6%.

Take `CN1CCN(C2=C(Cl)C(=O)N(c3ccc(Br)cc3)C2=O)CC1`: the displacement turned out to be 15.9%.

Consider `O=C(Nc1ccccc1)C1C2/C=C\CCCCC21` (stereo unspecified), for which the displacement is -10.2%.

As for `CCc1cc(C)cc(OCCn2cc(/C=C3/SC(=S)NC3=O)c3ccccc32)c1`, the displacement amounted to 78.8%.

On to `O=[N+]([O-])c1ccc(C[n+]2cc(-c3ccc(Cl)c(Cl)c3)n3c2CCC3)cc1`, for which the displacement amounted to 9.6%.

Turning to `Cc1cc(C=C2C(=O)NC(=S)NC2=O)c(C)n1-c1cccc(Cl)c1`, the displacement stood at 107%.

Consider `COc1ccccc1C(=O)N1CCN(c2nc3ccc([N+](=O)[O-])cc3s2)CC1`, for which the displacement is -14%.

For the molecule `C/C(=C\C(=O)c1ccc(C)cc1)Nc1ccc(I)cc1`, the displacement was 7.2%.

Regarding `Cc1cc(OCC(=O)Nc2cccc(F)c2)cc(C)c1Cl`, the displacement came to 4.1%.

In the case of `CCC1=NN2C(=N)/C(=C/c3ccc4c(c3)OCO4)C(=O)N=C2S1`, the displacement came to 3%.

Turning to `COC(=O)COc1ccc(/C=C2\C(=O)NC(=O)N(C)C2=O)cc1OC`, the displacement turned out to be -18.2%.

Take `O=C(CC1S\C(=N/N=C/C=C/c2ccccc2)NC1=O)Nc1ccc(C(=O)O)cc1` (stereo unspecified): the displacement was 41.6%.

Take `O=C1N=C(N2CCOCC2)S/C1=C/c1ccc(Cl)cc1`: the displacement turned out to be -0.1%.

In the case of `Cc1cc2c(nc3s/c(=C/c4ccccc4)c(=O)n32)c(Br)c1C`, the displacement stood at -4.6%.

On to `C/C(=N\N=C1\NC(=O)C(CC(=O)Nc2ccccc2C(F)(F)F)S1)c1ccco1` (stereo unspecified), for which the displacement amounted to -7.9%.

Take `CCCC(=O)NC(c1ccco1)c1c(O)ccc2ccccc12` (stereo unspecified): the displacement came out at 6.6%.

As to `O=C(N=Nc1c(O)[nH]c2ccc([N+](=O)[O-])cc12)c1ccc2c(c1)OCO2`, the displacement came out at 75.1%.

As for `Cc1ccc(/C(O)=C/c2nc3ccccc3[nH]c2=O)o1`, the displacement turned out to be 130%.

`O=C(O)CCCCCN1C(=O)C(O)=C(C(=O)/C=C/c2ccccc2)C1c1ccccc1` (stereo unspecified): the displacement is 4.7%.

In the case of `O=C1NC(=S)NC(=O)C1=Cc1ccccc1OS(=O)(=O)c1ccc([N+](=O)[O-])cc1`, the displacement was -7.8%.

With `CN1CCN(c2ccc3c4c(cccc24)C(=O)c2ccccc2-3)CC1`, the displacement came out at 2.9%.

Take `O=C(/C=C/c1cccc(C(F)(F)F)c1)Nc1cccc([N+](=O)[O-])c1`: the displacement amounted to 20.4%.

For the molecule `COc1ccccc1N1C(=O)c2cccc3c(Cl)ccc(c23)C1=O`, the displacement is 22.2%.

`COc1ccc(/C=C2\SC(=S)N(C(C)C)C2=O)cc1`: the displacement is -3.9%.

With `Cc1cc(N2C(=O)NC(=O)/C(=C\c3ccco3)C2=O)ccc1Br`, the displacement came to 74%.

As to `CN1C(=O)/C(=C/c2ccc3c(c2)OCO3)SC1=S`, the displacement is 80.3%.

Take `O=C(NC1C2CC3CC(C2)CC1C3)c1ccccc1F` (stereo unspecified): the displacement is 4.9%.

Turning to `Clc1ccc(CN2CCN(/N=C\c3ccc(OCc4ccccc4)cc3)CC2)cc1`, the displacement was -9.5%.

On to `Cc1cc(C)cc(N2C(=O)NC(=O)/C(=C\c3ccc(F)cc3)C2=O)c1`, for which the displacement came out at 7.7%.

On to `CC(C)OP(=O)(OC(C)C)C(Nc1ccc(Br)cc1)c1ccc(O)cc1` (stereo unspecified), for which the displacement was determined as -13.8%.

As to `O=C1C(=O)N(c2nncs2)C(c2cccc(Br)c2)/C1=C(\O)c1ccc(F)cc1` (stereo unspecified), the displacement is 16.6%.

On to `O=C1/C(=C/c2ccc(Cl)cc2Cl)SC(=S)N1C1CCS(=O)(=O)C1` (stereo unspecified), for which the displacement was 7.1%.

Regarding `CCOC(=O)C1=C(O)/C(=C/c2ccc(N(C)C)cc2)SC1=Nc1ccc(Cl)cc1`, the displacement came out at 170%.

With `Nc1c(Cl)cc2c(c1Oc1ccccc1)C(=O)c1ccccc1C2=O`, the displacement is 8.6%.

Turning to `C#CCn1cc(/C=C2\C(=O)NC(=O)N(c3ccc(Br)c(C)c3)C2=O)c2ccccc21`, the displacement is 6.2%.

As for `O=C(Nc1cc(Br)cc2cccnc12)c1ccc(Cl)cc1`, the displacement is -7.2%.

With `CC(=O)C1=C(Nc2ccc(Br)cc2)CC(C)(O)C(C(C)=O)C1c1ccc(C)cc1` (stereo unspecified), the displacement is -4.9%.

In the case of `COC(=O)c1ccc(C(=O)OC)c(NC(=O)/C=C/c2ccc(Cl)cc2)c1`, the displacement is -6.4%.

Take `COc1cccc2cc(-c3nc(-c4ccccc4)cs3)c(=O)oc12`: the displacement came out at 7.8%.

In the case of `COc1ccc(N2C(=O)/C(=C\C(Br)=C\c3ccccc3)SC2=S)cc1`, the displacement is 5.6%.

Consider `Cc1ccc(Cl)c(OCC(O)Cn2c(C)nc3ccccc32)c1` (stereo unspecified), for which the displacement is -11.5%.

Take `CCN1C(=O)c2cccc3c(NC(=O)c4ccc(C(=O)c5ccccc5)cc4)ccc1c23`: the displacement was determined as 101%.

Take `NC1=NC(=O)/C(=C/c2ccc(Cl)cc2)S1`: the displacement was determined as 57.4%.

Consider `O=C(O)c1ccc(Cl)c(-c2ccc(C=C3C(=O)c4ccccc4C3=O)o2)c1`, for which the displacement is 99.1%.

For the molecule `N#C/C(=C/c1ccc(C(=O)O)cc1)C(=O)Nc1cccc(Br)c1`, the displacement is -2.2%.

Turning to `Cc1cccc(NC(=O)COc2ccccc2)n1`, the displacement is 13.2%.

As to `COc1ccc(/C=C2/SC(=Nc3ccc(O)cc3)NC2=O)cc1`, the displacement amounted to -15.9%.

In the case of `CCCCOC(=O)c1ccc(NC(=O)COc2ccc3c(C)cc(=O)oc3c2)cc1`, the displacement was 28.5%.

Regarding `O=C(COc1ccc([N+](=O)[O-])cc1)NNC(=O)c1ccccc1Cl`, the displacement turned out to be 11.6%.

With `Cc1ccc(-c2ccccc2)n1-c1ccc(Cl)c(C(=O)O)c1`, the displacement was -41.6%.

Consider `COc1ccc(/C=N/NC(=O)COc2ccccc2Br)cc1`, for which the displacement was 2.6%.

Take `Cc1cccc(OCC(=O)Nc2ccc(C)c(C)c2)c1`: the displacement was -13.9%.

As for `CC(=O)Nc1ccc(Nc2nc3ccccc3nc2NS(=O)(=O)c2ccc(Cl)cc2)cc1`, the displacement is -12.5%.

As to `N#C/C(=C(/O)C(c1ccccc1)c1ccccc1)c1nc2ccccc2s1`, the displacement came to -3.6%.

`O=C(CSc1n[nH]c(=O)[nH]c1=O)c1ccc(Cl)cc1`: the displacement was -6.1%.

With `O=c1[nH]c2ccccc2nc1/C=C(\O)c1cccs1`, the displacement worked out at 98.7%.

For `Cc1ccc(C(=O)Nc2ccc(C(=O)O)cc2)cc1S(=O)(=O)NC1CCCCC1`, the displacement was -11.1%.

For `O=C(/C=C/c1ccccc1)Nc1nnc(-c2ccccc2)s1`, the displacement was 7.6%.

For the molecule `Cc1cc(C)c2[nH]c(O)c(N=NC(=O)c3cccc([N+](=O)[O-])c3)c2c1`, the displacement worked out at -0.6%.

Turning to `CC(=O)N(CCC1(Cc2ccccc2)CCOC(C)(C)C1)Cc1ccccc1` (stereo unspecified), the displacement is 7.8%.

Turning to `Cc1no[n+]([O-])c1COc1ccccc1/C=C1\N=C(c2ccccc2)OC1=O`, the displacement was -3.2%.

Consider `COc1ccc(NC(=O)c2ccc(OC)c(OC)c2)cc1Cl`, for which the displacement is 20.4%.

As for `O=C1NC(=Nc2ccc(O)cc2)S/C1=C\c1ccc(Cl)cc1`, the displacement was found to be 0.3%.

Turning to `Cc1c(Cl)cccc1NC1C=CS(=O)(=O)C1` (stereo unspecified), the displacement is 14%.

Turning to `O=C(Cn1cc(/C=C2/C(=O)NC(=S)N(c3ccccc3)C2=O)c2ccccc21)Nc1ccccc1`, the displacement is 143%.

Turning to `NC(CC(=O)OC1CCCCC1)C(=O)OC1CCCCC1` (stereo unspecified), the displacement stood at 74.3%.

Turning to `COc1ccc(C2=C/C(=C/c3ccc(Cl)cc3)C(=O)O2)cc1OC`, the displacement is 105%.

Regarding `C=CCOc1c(Br)cc(/C=C2/N=C(c3ccccc3)OC2=O)cc1OC`, the displacement amounted to -4.9%.

Regarding `CC(=O)Nc1ccc(S(=O)(=O)Nc2ccccc2Br)cc1`, the displacement came out at -2.9%.

Consider `Cc1cc(C)cc(N2C(=O)NC(=O)/C(=C\c3cn(C)c4ccccc34)C2=O)c1`, for which the displacement stood at 144%.

Regarding `CCOc1cc(/C=N/n2cnnc2)ccc1OCCOc1ccc(Br)cc1`, the displacement was 19.3%.

As to `O=C(CCCN1C(=O)/C(=C\c2cccs2)SC1=S)Nc1cccnc1`, the displacement is -0.9%.

For `COc1ccccc1/C=C1/SC(=Nc2ccc(F)cc2)NC1=O`, the displacement was found to be 161%.

As to `CCOc1cc(C(=O)Nc2ccc3c(c2)OCCO3)cc(OCC)c1OCC`, the displacement was -7.7%.

Turning to `CCOc1ccc(NC(=O)CC2S/C(=N\N=C(/C)c3cccc(NC(C)=O)c3)NC2=O)cc1` (stereo unspecified), the displacement came to -11%.

For the molecule `Cc1c(Cc2ccccc2)sc(NC(=O)c2ccc([N+](=O)[O-])cc2)c1C(N)=O`, the displacement was 65.7%.

Turning to `O=C1OC(c2ccc(Cl)cc2)=C/C1=C\c1ccc2c(c1)OCO2`, the displacement is -19.4%.

Consider `O=C(N/N=C/c1ccc(Br)c([N+](=O)[O-])c1)c1cccs1`, for which the displacement amounted to 113%.

As for `Cc1ccc(SCCNC(=O)CN(c2ccc(C)cc2)S(C)(=O)=O)cc1`, the displacement was found to be -13.4%.

In the case of `Cc1ccc(-c2ccc(C(=O)Nc3cccnc3)o2)cc1Cl`, the displacement stood at 5.6%.

For the molecule `CC(=O)Oc1ccc2c(C)cc(=O)oc2c1C`, the displacement was -10.7%.

Turning to `Cc1cccc(C(=O)NNC2=CC(=O)CC(C)(C)C2)c1O`, the displacement came out at 37.5%.

Turning to `O=C1NC(=O)N(c2ccccc2Cl)C(=O)/C1=C\C=C\c1ccco1`, the displacement was 15.6%.

Take `O=C(CSc1nc2ccccc2[nH]1)N/N=C/c1cccc(Cl)c1Cl`: the displacement is -5.4%.

Regarding `COc1ccc(/C=C/C(=O)NC(=S)Nc2ccc(I)cc2)cc1`, the displacement worked out at 14.3%.

As to `O=C(O)c1ccc(NC(=O)c2ccc(Cl)cc2)cc1`, the displacement was determined as -3.6%.
